Source: ChEMBL document CHEMBL1201862, “PubChem BioAssay data set” (2004)
In all, about 54,000 […] went through this assay and about 4,800 (8.9%) were called active. Cut-off read from the data, not from the text of the source: active = GI50 up to about 1.1 µM and inactive = higher. The list is a sample of the results. Measured potencies and affinities stand elsewhere.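 Where inhibition never reached the appropriate level, the endpoint shown equals the highest concentration tested. Otherwise, values were interpolated linearly from a five-concentration, 48-hour dose response in 96-well plates. Here, GI50 denotes the concentration required for 50% inhibition of growth.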

Each substance was assayed on RPMI-8226 (assay: NCI tumour cell line growth inhibition, 48 h).

Substance	GI50 [nM]
[Bis(aminomethyl)diethylsilane]tetrachloroplatinum(IV), CHEMBL2146203	1620
[Bis(aminomethyl)pentamethylenesilane]tetrachloropaltinum(IV), CHEMBL2146204	4530
[Bis(aminomethyl)tetramethylenesilane]dichloropaltinum(II), CHEMBL2146205	9860
[Bis(aminomethyl)dimethylsilane]tetrachloroplatinum(IV), CHEMBL2146190	2110
mu-(1,7-nanodiamine-N,N')bis-(cis-aminedichloroplatimum (II)), CHEMBL2146215	26200
[Bis(aminomethyl)tetramethylenesilane]tetrachloropaltinum(IV), CHEMBL2146189	1100
[Bis(aminomethyl)ethylmethylsilane]tetrachloroplatinum(IV), CHEMBL2146192	1320
cis-Bis[[(trimethylsilyl)methyl]amino]tetrachloroplatinum(IV), CHEMBL2146191	1940
[Bis(aminomethyl)pentamethylenesilane]dichloropaltinum(II), CHEMBL2146202	1920
CISPLATIN, CHEMBL11359	4290
[Bis(aminomethyl)dimethylsilane]dichloroplatinum (II), CHEMBL2146201	12200
